Source: PubChem BioAssay (National Center for Advancing Translational Sciences (NCATS))
Only some compounds are listed: those with a hit (about 5.2% of all), similar ones and a draw of the others.
rTrxR1 inhibitor = qHTS Assay for Inhibitors of Mammalian Selenoprotein Thioredoxin Reductase 1 (TrxR1): qHTS; recombinant rTrxR1, NADPH fluorescence consumption, selenite substrate; Potency, µM (top dose mostly 114 µM), hits mostly inhibitors; hit rate 1% among 390,000; AID 588453, 2011; also: nearly all actives have a fitted effect of over 65% in size
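Rat TrxR1 (90 nM in the dispensed reagent) was pre-reduced with 400 uM NADPH for 5 min at room temperature, then incubated with compound for 15 min. After 400 uM selenite was added, NADPH fluorescence (Ex 340/Em 450 nm) was followed for 8 min.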
Sfp PPTase inh = qHTS Assay for Inhibitors of Bacillus subtilis Sfp phosphopantetheinyl transferase (PPTase); Biochemical Sfp PPTase activity, qHTS; 4'-phosphopantetheinyl transferase ffp (Bacillus subtilis), Q9F4F7; hit rate 3.5% among 310,000; Potency, µM, actives largely listed as inhibitors; AID 1490, 2009;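 also: the enzyme is Sfp with the accession as filed and its product quenches rhodamine fluorescence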
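Sfp 15 nM + cpd, 15 min RT; start w/ rhodamine-CoA 5 uM, BHQ-2-YbbR 12.5 uM (final); 50 mM Hepes pH 7.6, 10 mM MgCl2, 0.01% NP-40, 0.01% BSA; read 525/598 nm at 0 and 30 min.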
IDH1 R132H inh = qHTS for Inhibitors of mutant isocitrate dehydrogenase 1 (IDH1): qHTS | IDH1-R132H enzyme, NADPH consumption, diaphorase/resazurin fluorescence | Isocitrate dehydrogenase [NADP] cytoplasmic (Homo sapiens), O75874 | Potency, µM (highest dose often 76.6 µM), actives largely listed as inhibitors | hit rate 0.093% among 390,000; also: nearly all actives have a fitted effect of over 65% in size
Target sequence (O75874 whole entry R132H, stated change not applied): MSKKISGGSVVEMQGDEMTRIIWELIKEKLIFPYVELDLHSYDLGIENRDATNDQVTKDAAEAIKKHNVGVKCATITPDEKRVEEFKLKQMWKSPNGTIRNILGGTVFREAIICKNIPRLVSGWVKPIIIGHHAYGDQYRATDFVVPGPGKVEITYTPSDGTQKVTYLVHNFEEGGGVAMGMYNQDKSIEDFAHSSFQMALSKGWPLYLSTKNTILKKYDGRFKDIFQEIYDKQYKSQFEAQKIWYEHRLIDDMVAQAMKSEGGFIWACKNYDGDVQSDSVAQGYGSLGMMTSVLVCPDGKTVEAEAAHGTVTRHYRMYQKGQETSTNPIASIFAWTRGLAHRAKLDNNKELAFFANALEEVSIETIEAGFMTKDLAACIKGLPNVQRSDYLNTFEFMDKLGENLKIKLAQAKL
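IDH1-R132H (0.5 ug/mL) preincubated 30 min with compound, then NADPH (0.016 mM) and alpha-KG (2 mM) added; 80 min at RT, pH 7.5. Remaining NADPH coupled via diaphorase/resazurin to fluorescence (540/590 nm); concentration-response curves normalized to no-enzyme control.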
TrxR1 substrate = qHTS Assay for Substrates of Mammalian Selenoprotein Thioredoxin Reductase 1 (TrxR1): qHTS; hit rate 0.01% among 390,000; Potency, µM (doses to about 114 µM); Thioredoxin reductase 1, cytoplasmic (Rattus norvegicus), O89049; AID 588456, 2011; purified TrxR1 substrate turnover, NADPH consumption readout; also: nearly all actives have a fitted effect of over 50% in size
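Rat TrxR1, dispensed at 90 nM, was prereduced with 400 uM NADPH (final) for 5 min at ~22 deg C, then incubated with compound 15 min before 400 uM selenite. A first-read NADPH fluorescence drop versus no-compound background flagged substrates.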
VDR inhibitor = Inhibitors of the vitamin D receptor (VDR): qHTS. Potency, µM, actives largely listed as inhibitors. VDR-SRC2-3 peptide fluorescence polarization, 2 h. AID 504847, 2011. Vitamin D3 receptor (Homo sapiens), P11473. hit rate 0.93% among 400,000
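Reagent solutions, kept cold and dark, are dispensed first; compounds are then pinned in at 23 nl, plates briefly spun, and incubated 2 h at ambient temperature. Inhibition of VDR–SRC2-3 peptide binding is read by fluorescence polarization.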
PLK1 PBD inh = qHTS for Inhibitors of PLK1-PDB (polo-like kinase 1 - polo-box domain): Primary Screen | Serine/threonine-protein kinase PLK1 (Homo sapiens), P53350 | Plk1 PBD binding of FITC phosphopeptide, fluorescence polarization | Potency, µM, usual class: inhibitors | hit rate 2.8% among 360,000; also: series mostly up to about 57 µM; nearly all actives have a fitted effect of over 65% in size
IDH1 autofl = qHTS for Inhibitors of mutant isocitrate dehydrogenase 1 (IDH1): Cherrypicks Autofluorescence Interference. shares compounds with IDH1 R132H inh. Resorufin detection reagent fluorescence interference, cell-free. inhibition of signal, % at 51.2 µM. 750 tested, under 10 active. AID 623980, 2012
IDH1 WT = qHTS for Inhibitors of mutant isocitrate dehydrogenase 1 (IDH1): Cherrypicks in WT IDH1; AID 623995, 2012; WT IDH1 enzyme, NADPH diaphorase/resazurin fluorescence; hit rate 9% among 750; shares compounds with IDH1 R132H inh; Potency, µM (titrated, usually from 115 µM), hits mostly inhibitors; also: nearly all actives have a fitted effect of over 55% in size
Target sequence (O75874 whole entry, looked up): as the sequence (O75874 whole entry R132H, stated change not applied) above, with H132R counted along it
mIDH1 confirm = qHTS for Inhibitors of mutant isocitrate dehydrogenase 1 (IDH1): Confirmation of Cherrypicks; shares compounds with IDH1 R132H inh; IDH1 R132H enzyme, NADPH diaphorase/resazurin fluorescence; Potency, µM (titrated, usually from 76.6 µM), usual class: inhibitors; hit rate 83% among 750; AID 624002, 2012; also: nearly all actives have a fitted effect of over 50% in size
TbPYK confirm = qHTS of Trypanosoma Brucei Inhibitors: Confirmatory Assay for Cherry-picked Compounds. shares compounds with PLK1 PBD inh. recombinant TbPYK, Kinase-Glo ATP luminescence. Potency, µM (top dose mostly 76.9 µM), hits mostly inhibitors. AID 720569, 2013. hit rate 67% among 890; also: nearly all actives have a fitted effect of over 70% in size
TbPYK orthogonal = qHTS of Trypanosoma Brucei Inhibitors: Orthogonal Assay for Cherry-picked Compounds. Potency, µM (series often up to 76.9 µM), usual class: inhibitors. shares compounds with PLK1 PBD inh. recombinant TbPYK, ADP-Glo luminescence, 60 min. hit rate 62% among 890; also: nearly all actives have a fitted effect of over 75% in size
Numbers stand for hits; n = inactive; u = inconclusive; x = no result shown. Calls follow the shape of the dose curve; as a rule, active = well fitted curve in the direction sought with a large enough effect; inconclusive = small, poorly fitted or top-dose-only effect, or another doubt; inactive = no such curve, though single readings can be large; an effect the other way counts as inactive or inconclusive.

SMILES | rTrxR1 inhibitor | Sfp PPTase inh | IDH1 R132H inh | TrxR1 substrate | VDR inhibitor | PLK1 PBD inh | TbPYK confirm | TbPYK orthogonal | others
COc1ccc(-c2ccnc(SCC(=O)N3CCN(c4ccccc4)CC3)n2)cc1 | n | n | n | n | n | n | x | x
Clc1ccc(-c2nc3ccccn3c2Nc2ccc3c(c2)OCCO3)s1 | u | x | n | n | n | x | x | x
COc1ccc(-c2n[nH]c3c2C(c2ccc(OC)c(OC)c2)N(c2ccccc2)C3=O)cc1 (stereo not drawn) | n | n | u | n | n | n | x | x | IDH1 autofl=n;IDH1 WT=n;mIDH1 confirm=20µM
CCCCOC(=O)CSC1=C(C#N)C(c2ccccc2OC)C(C#N)C(=O)N1 (stereo not drawn) | n | n | u | n | n | n | x | x | IDH1 autofl=n;IDH1 WT=n;mIDH1 confirm=45µM
O=C(O)c1cccc(N2C(=O)C=CC2=O)c1 | x | x | n | x | x | 12µM | 25µM | 35µM
COc1cccc(NC(=O)c2sc3nc(N4CCOCC4)c4c(c3c2N)CCCC4)c1 | n | n | u | n | n | u | u | u | IDH1 autofl=n;IDH1 WT=n;mIDH1 confirm=7.1µM
c1ccc2sc(SN3CCOCC3)nc2c1 | u | n | n | n | u | 21µM | 28µM | 35µM
O=C(Nc1ccccc1)OCC(CN1CCCCC1)OC(=O)Nc1ccccc1 (stereo not drawn) | n | n | n | n | n | n | x | x
C[C@@H]1CCCCO[C@H](CN(C)Cc2ccc(Cl)c(Cl)c2)[C@@H](C)CN([C@H](C)CO)C(=O)c2cc(N(C)C)ccc2O1 | x | x | n | x | x | n | 6.3µM | 6.3µM
Cc1noc(NS(=O)(=O)c2ccc(NC(=O)CSc3nc4c(cc3C#N)CCC4)cc2)c1C | n | 50µM | n | n | n | u | u | 32µM
COC(=O)/C(=N/Nc1ccccc1C)Sc1nnc(C(O)c2ccccc2)n1-c1ccccc1 (stereo not drawn) | n | u | n | n | n | n | 35µM | 35µM
Cc1cc(=O)c2c(o1)C(=O)c1occc1C2=O | 32µM | x | n | n | u | u | 2.5µM | u
C[C@@H]1CCCCO[C@H](CN(C)C(=O)Nc2cccc3ccccc23)[C@@H](C)CN([C@H](C)CO)C(=O)c2cc(N(C)C)ccc2O1 | x | x | n | x | x | n | 3.5µM | 7.1µM
COC(=O)[C@@H](NC(=O)O[C@@H]1C(=O)c2cc(OC)ccc2O[C@H]1c1cccc(OC)c1)C(C)C | x | n | x | x | n | x | x | x
CC1=NN(C(N)=S)C(=O)C1N=Nc1cccc(Cl)c1 (stereo not drawn) | u | n | u | n | n | n | x | x
CCOc1ccc(-c2c(C)nn3c(C)c(C(=O)NCCc4ccc(C)cc4)cnc23)cc1OCC | n | x | x | n | n | x | x | x
CN(Cc1ccccc1)C(=O)CSc1nc(-c2ccc(F)cc2)cc(C(F)(F)F)n1 | n | x | n | n | n | x | x | x
CC1=C/C(=C(\c2cc(C)c(O)c(Br)c2)c2ccccc2S(=O)(=O)O)C=C(Br)C1=O | n | 45µM | n | n | n | n | 13µM | n
CC1=CC(=Nc2c(C)n(C)n(-c3ccccc3)c2=O)C=C(C)C1=O | u | 79µM | n | n | n | n | n | n
Cc1ccc2c(c1)sc[n+]2Cc1ccccc1 | u | 25µM | n | n | 25µM | 3µM | n | u
COc1ccc(N(Cc2nnc3n2CCCCC3)C(=O)Nc2cccc(C)c2)cc1Cl | n | x | n | n | n | x | x | x
COc1ccc2c3c(c(=O)oc2c1)C1O[C@](CCCCN2C(=O)c4ccccc4C2=O)(Cc2cc(OC)c(OC)cc21)O3 | x | n | x | x | x | x | x | x
O=C(O)c1ccc(N2CCCCC2)cc1 | n | n | n | n | n | n | x | x
CCCCNC(=O)[C@@H]1CC=C[C@@H]2CCN(Cc3ccc(OC)c(OC)c3)C(=O)[C@@H]21 | n | x | x | n | x | x | x | x
CCN1CC=C2C(C#N)=C(N)C(C#N)(C#N)C(CCc3ccccc3)C2C1 (stereo not drawn) | n | n | u | n | u | u | x | x
SMILES | rTrxR1 inhibitor | Sfp PPTase inh | IDH1 R132H inh | TrxR1 substrate | VDR inhibitor | PLK1 PBD inh | TbPYK confirm | TbPYK orthogonal | others
O=S(=O)(/N=C(/Nc1ccc(Cl)c(S(=O)(=O)Nc2ccccc2Cl)c1)c1ccc(F)cc1)c1ccccc1 | n | n | u | n | n | n | x | x | IDH1 autofl=n;IDH1 WT=n;mIDH1 confirm=u
CCCC(=O)OC1=C(C(C)=O)N(Cc2ccccc2)S(=O)(=O)c2ccccc21 | n | x | n | n | n | x | x | x
Cc1cc(C)nc(SCC(=O)NC2=NN=C(c3ccc(Br)cc3)CS2)n1 | n | 40µM | u | n | 45µM | n | x | x | IDH1 autofl=n;IDH1 WT=n;mIDH1 confirm=45µM
COc1cccc(C(=O)NN2c3ccccc3CCc3ccccc32)c1 | n | n | n | n | n | n | x | x
N#Cc1cnn(-c2ccccc2)c1N | n | n | n | n | n | n | x | x
O=C(Cc1ccccc1)Nc1cccc(N2C(=O)C=CC2=O)c1 | 3.5µM | n | n | n | u | 5.3µM | 5.6µM | 8.9µM
COc1ccc2c(c1)CCC2=O | n | x | x | n | x | x | x | x
COc1cc(OC)c(C2CC(=O)Nc3ccc4ccccc4c32)cc1OC (stereo not drawn) | n | x | n | n | u | x | x | x
Cc1ccc(NC(=O)Nc2ccc3c(c2)nc(C)n3C)cc1 | n | n | n | n | n | n | x | x
